Shown are actives, neighbours in structure and some others; about 7.2% of the full set was active somewhere.
RE007 growth inh: qHTS Assay for Inhibitors of the HIV-1 protein Vpr; S. pombe RE007 Vpr strain, BacTiter-Glo ATP luminescence, 24 h; Potency, µM (titrated, usually from 92.2 µM), hits mostly inhibitors; hit rate 0.21% among 360,000; active = well fitted falling curve with a large enough effect; inconclusive = small, poorly fitted or top-dose-only effect; inactive = no such curve, though single readings can be large or run the other way; note: nearly all actives have a fitted effect of over 50% in size
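Fission yeast strain RE007, carrying one chromosomally integrated HIV-1 vpr copy, was seeded at OD 0.01 in PMG+AL medium with 23 nL pinned compound. After 24 h at 30 °C and 99% humidity, viability was read by BacTiter-Glo luminescence.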
Sm TGR inh: qHTS Assay for the Inhibitors of Schistosoma Mansoni Peroxiredoxins; Schistosoma mansoni thioredoxin glutathione reductase (TGR), Q962Y6; purified TGR, DTNB reduction, TNB absorbance 405 nm; Potency, µM (highest dose often 114 µM), actives largely listed as inhibitors; hit rate 3% among 360,000; AID 485364, 2010; note: nearly all actives have a fitted effect of over 60% in size
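TGR 20 nM + NADPH 100 uM (dispensed conc.), cpd preinc 15 min RT; start with NADPH (500 uM addition) then DTNB (15 mM addition). Kinetic TNB absorbance, 405 nm filter. Four-parameter Hill fit across titration.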
FMDV antiviral: High Throughput Screening for Foot and Mouth Disease Virus Antivirals; AID 1159524, 2015; hit rate 1.2% among 410,000; Potency, µM (top dose mostly 57.9 µM), actives largely listed as inhibitors; FMDV antiviral cell-based qHTS; calls by dose curve; tested in HEK293T cells; note: read-out not given here; nearly all actives have a fitted effect of over 45% in size
Lassa entry inh: qHTS for Inhibitors of binding or entry into cells for Lassa Virus | hit rate 1.2% among 300,000 | Potency, µM (series often up to 37.9 µM), usual class: inhibitors | Lassa virus pseudotype entry inhibition, cell reporter | AID 540256, 2011; calls by dose curve; tested in HEK293 cells; note: nearly all actives have a fitted effect of over 50% in size
MARV entry inh: qHTS for inhibitors of binding or entry into cells for Marburg Virus. hit rate 1.8% among 300,000. Marburg virus pseudotyped entry inhibition, cell reporter. Potency, µM (highest dose often 37.8 µM), most hits filed as inhibitors; calls by dose curve; tested in HEK293 cells
HCV inh: qHTS Assay for Inhibitors of Hepatitis C Virus (HCV); Huh7.5.1 HCVcc-Cre infection, luciferase reporter, 44 h; Potency, µM (titrated, usually from 41.8 µM), actives largely listed as inhibitors; hit rate 3.4% among 340,000; AID 651820, 2012
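1,000 cells/well; 4 h culture; + compound; + HCVcc-Cre (~0.5 moi); 44 h; luciferase substrate, RT 15 min; read 15 sec.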
A number is an active result; . = inactive; ? = inconclusive; / = no result shown; ! = not confirmed by another sample; [ ] = dose if it differs, or a comment. Unless noted, calls come from the whole dose curve; as a rule, active = well fitted curve in the direction sought with a large enough effect; inconclusive = small, poorly fitted or top-dose-only effect, or another doubt; inactive = no such curve, though single readings can be large; an effect the other way counts as inactive or inconclusive.

SMILES	RE007 growth inh	Sm TGR inh	FMDV antiviral	Lassa entry inh	MARV entry inh	HCV inh
Cc1ccc(C)c(C(=O)COc2ccc(C)nc2[N+](=O)[O-])c1	.	11.2µM	.	.	?	.
COCc1c(C(=O)Nc2ccc3nc(N4CCOCC4)sc3c2)oc2ccccc12	.	.	25.1µM	?	?	?
CCC[C@@H](CN1CCC[C@H]1CN1C(N)=NC[C@H]1CC(C)C)N1C[C@@H]([C@H](C)CC)N(CCCC2CCCC2)C1=N	.	/	.	/	/	2.8µM
O=C(NC1CCCCCC1)c1ccc(CS(=O)Cc2ccccc2Cl)o1 (configuration not stated)	.	32µM	.	.	?	.
Cc1c(Cl)cccc1N1C(=O)CC(N(O)c2ccccc2)C1=O (configuration not stated)	.	12.6µM	.	.	.	.
C=CCNc1nc2c(c(=O)n(C)c(=O)n2C)n1Cc1ccc(F)cc1	.	.	?	/	/	6.3µM
Cc1ccc(S(=O)(=O)Nc2ccc(O)c(Sc3ncn[nH]3)c2)cc1	.	/	.	.	.	.
CCN(Cc1ccccc1)S(=O)(=O)c1ccc(C(=O)N(CCCN(C)C)c2nc3cc(OC)ccc3s2)cc1	.	.	.	?	?	25.1µM
O=C(c1cc2cc(Cl)ccc2[nH]1)N1CCN(c2ccccc2F)CC1	.	.	.	/	/	.
N=C1CCC(=N)c2c1c(O)c1ccccc1c2O	?	4.5µM	.	.	?	.
CSc1nnc(N2C(=O)C(O)=C(C(=O)c3ccco3)C2c2ccc(F)cc2)s1 (configuration not stated)	.	50µM	.	/	/	.
COC(=O)[C@H]1O[C@@H](c2cc(OC)c(C)c(OC)c2OCc2ccccc2)[C@H](C)[C@@H]2O[C@]12C	/	/	/	.	.	/
CCN(CC)CCNC(=O)c1ccc(NC(=O)c2cccc(S(=O)(=O)N3c4ccccc4CC3C)c2)cc1 (configuration not stated)	.	.	.	/	/	11.2µM
Cc1ccc(C(=O)NCCc2c[nH]c3ccccc23)c(C)c1	.	.	.	11µM	?	?
Cc1cc(S(=O)(=O)n2ccnc2C(C)C)cc([N+](=O)[O-])c1C	/	.	.	?	.	/
CCOc1ccc(Br)cc1C1C(C(=O)OC)=C(C)NC2=C1C(=O)c1ccccc12 (configuration not stated)	/	.	?	.	.	/
CC(C)Cn1c(=O)c2ccccc2n2c(CCC(=O)N3CCN(c4ccccc4F)CC3)nnc12	/	.	.	/	.	/
CCN(CC)CCN1C(=O)C(O)=C(C(=O)c2ccco2)[C@@H]1c1ccccn1	/	/	/	/	.	/
Cc1ccc(NC(=O)CCC(=O)N/N=C/c2ccc([N+](=O)[O-])o2)cc1C	.	.	.	/	/	?
CCOC(=O)c1c(NC(=O)CN2CCN(C)CC2)sc(C(=O)Nc2ccccc2)c1C	.	.	.	.	?	6.3µM
COc1ccc(C2CC(=O)c3c(C)nc(N4CCN(C=O)CC4)nc3C2)c(OC)c1 (configuration not stated)	/	.	?	.	.	/
CCCCc1cc2c(cn1)=C(OC(=O)c1cccs1)C(C)(OC(=O)CC)C(=O)C=2 (configuration not stated)	/	/	/	/	.	/
CSc1ccc(NC(=O)Nc2cc(C)ccn2)cc1	.	.	.	7.1µM	7.1µM	.
COc1ccc(CNC(=O)/C=C/c2ccc3[nH]cc(CCN(C)C)c3c2)cc1	.[18.4 µM]	.	.	.	35µM!	.
c1ccc2c(-c3ccc4nncn4c3)cncc2c1	.	/	.	/	/	/
SMILES	RE007 growth inh	Sm TGR inh	FMDV antiviral	Lassa entry inh	MARV entry inh	HCV inh
COc1ccc(-c2onc(C)c2-c2ccc(C(=O)OC(C)C)o2)c(O)c1	?	.	.	?	?	6.3µM
O=C(C1=C(O)C(=O)N(c2ncccn2)C1c1cccc(Cl)c1)c1ccco1 (configuration not stated)	.	45µM	.	.	.	/
COCCn1c(C)cc(C(=O)CSc2ccc(NC(C)=O)cc2)c1C	.	?	.	.	.	.
COc1ccc(Cn2c(=O)oc3ccc(C)cc32)cc1OC	.	.	?	?	?	14.1µM
Cc1ccc(C(C)C)c(OCC(=O)Nc2ccc(-c3nc4ncccc4o3)cc2C)c1	/	.	.	.	.	/
COc1cc(NC(=O)c2cc(-c3ccccc3Cl)on2)cc(OC)c1OC	.	.	.	.	?	1.1µM
O=C(c1ccc(F)cc1)N1CCN(CCc2ccncc2)CC1	/	40µM	.	.	.	/
CCOc1ccc2oc(=O)cc(CN3CCN(C(=O)c4cccc(F)c4)CC3)c2c1	/	.	.	.	.	/
O=C(c1cccs1)c1no[n+]([O-])c1C(=O)c1cccs1	28µM	0.1µM	16µM	.	.	10µM
CC(=O)NC(c1cc(Cl)c2cccnc2c1O)C1CC1 (configuration not stated)	/	.	.	/	/	/
COC(=O)C1=C(C(=O)OC)C2C(C)=CC(C)=CN2C(C(=O)OC)=C1C(=O)OC (configuration not stated)	.	40µM	.	.	.	.
Cc1ccc2oc(=O)c3cc(C(=O)N4CCN(c5ccccc5F)CC4)sc3c2c1	/	.	.	.	.	/
CCOc1ccccc1Nc1ccnc2cc(Cl)ccc12	?	.	.	10µM	?	?
COc1ccccc1Nc1nc(N)nc(CN2CCN(c3ccccc3F)CC2)n1	.	.	.	?	.	.
O=S(=O)(NCc1ccncc1)c1ccccc1	.	.	.	.	.	?
CCOC(=O)Cc1nn(CC)c(=O)c2ccccc12	.	.	.	/	/	.
CC(=O)Nc1ccc(SCC(=O)c2cc(C)n(Cc3cccs3)c2C)cc1	.	.	22µM	?	?	.
CCOC(=O)C1CCN(C(=O)c2nn(-c3ccc(OC)cc3)c(=O)c3c2c2ccccc2n3C)CC1	/	.	?	.	.	/
COC(=O)c1ccc(NC(=O)c2ccc(CN3CCOCC3)cc2)cc1	.	.	22µM	.	?	?
C=C(C)CN(Cc1ccccc1)C(=S)Nc1ccccc1	.	.	.	.	.	.
Cc1ccc(-c2onc(C)c2C)cc1S(=O)(=O)N1CC(C)Oc2ccccc21 (configuration not stated)	.	.	?	/	/	13µM
COc1cc(C(=O)Nc2ccc3oc(-c4ccc(C)c(Br)c4)nc3c2)cc(OC)c1OC	/	.	.	.	/	/
O=C(Cn1cc(SCc2ccccc2F)c2ccccc21)N1CCCCC1	/	.	.	.	/	/
Fc1ccccc1/C=N/N1CCN(Cc2ccccc2Cl)CC1	.	.	.	.	.	.
COC(C(=O)Nc1ccc(F)cc1)c1ccccc1 (configuration not stated)	.	.	.	.	.	.
COc1ccc(C2c3[nH]c4ccccc4c3CCN2Cc2cccn2-c2ncccn2)cc1C (configuration not stated)	.	.	.	?	7.1µM	?
O=C(NCc1ccco1)c1cc2ccc(O)cc2oc1=O	35µM	?	.	?	?	.
CC(C)CN1CCN(Cc2cn(C)c3ccccc23)CC1CCO (configuration not stated)	.	89µM	.	.	.	.

Screening results from PubChem BioAssay.
